Results: PubChem BioAssay AID1159580 (chemical genetic matrix, 2015)
Several values for one entry are separate records, joined by “and”; a condition that tells them apart may be missing. Equal entries are not always repeated. In all, about 5,500 compounds went through this assay and about 2,000 (36%) were called active. About 18% were inconclusive and are not listed. No stated cut-off is given here; in the data, active means normalized growth mostly below about 0.91 (no sharp cut-off); inconclusive means no clear call, values can overlap the other calls; inactive means mostly above about 0.92. Some of the results follow.

Experiment: chemical genetic growth profiling, strain panel (AID 1159580);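 further: tested at 20 µM; growth read once vehicle control cultures reached saturation at 30 °C; 1 = growth at the plate median or of vehicle wells; lower values mean less growth of the strain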
Settings: S. cerevisiae deletion strains, growth OD

Measured: normalized growth

O=C1CC2OCC=C3CN4CC[C@]56c7ccccc7N1C5[C@H]2[C@H]3CC46 (some centres not stated)
inactive: locus YAL013W, strain DEP1, active compounds read low 1 | locus YAL021C, strain ccr4, active compounds read low 1.03 | locus YAL026C, strain drs2, active compounds read low 1.03 | locus YAL030W, strain snc1, active compounds read low 1.01 | locus YBL061C, strain skt5, active compounds read low 1.01 | locus YBR009C, strain hhf1, active compounds read low 1.02 | locus YBR021W, strain FUR4, active compounds read low 1.01 | locus YBR023C, strain chs3, active compounds read low 1.03 | locus YBR171W, strain sec66, active compounds read low 1.03 | locus YBR229C, strain ROT2, active compounds read low 1 | locus YBR231C, strain swc5, active compounds read low 1.02 | locus YBR279W, strain paf1, active compounds read low 1.03 | locus YCL011C, strain gbp2, active compounds read low 1.03 | locus YCL016C, strain dcc1, active compounds read low 1.03 | locus YCL029C, strain bik1, active compounds read low 1 | locus YCL061C, strain MRC1, active compounds read low 1.02 | locus YCL069W, strain vba3, active compounds read low 1.02 | locus YCR088W, strain abp1, active compounds read low 1.03 | locus YDL005C, strain med2, active compounds read low 1.03 | locus YDL035C, strain GPR1, active compounds read low 1.01 | locus YDL040C, strain nat1, active compounds read low 1.03 | locus YDL074C, strain BRE1, active compounds read low 1.02 | locus YDL101C, strain DUN1, active compounds read low 1.01 | locus YDL134C, strain PPH21, active compounds read low 1.01 | locus YDL185W, strain tfp1, active compounds read low 0.983 | locus YDL192W, strain arf1, active compounds read low 1 | locus YDR001C, strain nth1, active compounds read low 1.03 | locus YDR069C, strain doa4, active compounds read low 1.02 | locus YDR101C, strain arx1, active compounds read low 0.992 | locus YDR137W, strain rgp1, active compounds read low 1.05 | locus YDR150W, strain NUM1, active compounds read low 1.01 | locus YDR159W, strain sac3, active compounds read low 1.01 | locus YDR162C, strain NBP2, active compounds read low 1.01 | locus YDR195W, strain ref2 1.1 | locus YDR297W, strain sur2, active compounds read low 1.02 | locus YDR318W, strain mcm21, active compounds read low 0.999 | locus YDR334W, strain swr1, active compounds read low 1.01 | locus YDR335W, strain msn5, active compounds read low 1.03 | locus YDR388W, active compounds read low 1 | locus YDR392W, strain spt3, active compounds read low 1.03 | locus YDR502C, strain sam2, active compounds read low 1 | locus YEL003W, strain gim4, active compounds read low 1.02 | locus YEL037C, strain rad23, active compounds read low 1.03 | locus YEL061C, strain CIN8 (second series), active compounds read low 1.02 | locus YEL061C, strain CIN8, active compounds read low 1.01 | locus YER015W, strain faa2, active compounds read low 1.03 | locus YER016W, strain bim1, active compounds read low 1.02 | locus YER110C, active compounds read low 0.996 | locus YER111C, strain swi4, active compounds read low 1 | locus YER155C, strain BEM2 (second series), active compounds read low 1.04 | locus YER155C, strain BEM2, active compounds read low 1.02 | locus YER167W, strain BCK2, active compounds read low 1.01 | locus YFR010W, strain ubp6, active compounds read low 1.02 | locus YGL078C, strain dbp3, active compounds read low 0.99 | locus YGL086W, strain mad1, active compounds read low 0.998 | locus YGL167C, strain pmr1, active compounds read low 1.02 | locus YGL173C, strain kem1, active compounds read low 1.02 | locus YGL227W, strain vid30, active compounds read low 1.03 | locus YGL240W, strain doc1, active compounds read low 1.01 | locus YGL248W, strain PDE1, active compounds read low 1.01 | locus YGL253W, strain hxk2, active compounds read low 1.01 | locus YGR078C, strain PAC10, active compounds read low 1.01 | locus YGR135W, strain pre9, active compounds read low 0.982 | locus YGR229C, strain SMI1, active compounds read low 1.03 | locus YGR252W, strain gcn5, active compounds read low 0.914 | locus YHR013C, strain ard1, active compounds read low 1.01 | locus YHR027C, strain rpn1, active compounds read low 1.03 | locus YHR030C, strain SLT2, active compounds read low 1 and 0.976 | locus YHR079C, strain IRE1 (second series), active compounds read low 0.997 | locus YHR079C, strain IRE1, active compounds read low 0.864 | locus YHR094C, strain hxt1, active compounds read low 0.995 | locus YHR129C, strain ARP1, active compounds read low 1.03 | locus YHR142W, strain chs7, active compounds read low 1.03 | locus YHR200W, strain rpn10, active compounds read low 1 | locus YIL066C, strain RNR3, active compounds read low 1.01 | locus YIL073C, strain SPO22, active compounds read low 1.02 | locus YIL125W, strain kgd1, active compounds read low 1 | locus YIR030C, strain dcg1, active compounds read low 1 | locus YJL092W, strain hpr5, active compounds read low 1.02 | locus YJL095W, strain BCK1 (second series), active compounds read low 1.03 | locus YJL095W, strain BCK1, active compounds read low 1 and 0.974 | locus YJL115W, strain asf1, active compounds read low 1 | locus YJL129C, strain trk1, active compounds read low 1.05 | locus YJL134W, strain LCB3, active compounds read low 1.01 | locus YJL154C, strain vps35, active compounds read low 1.01 | locus YJL164C, strain tpk1, active compounds read low 1.03 | locus YJL166W, strain qcr8, active compounds read low 1.02 | locus YJL168C, strain set2, active compounds read low 1 | locus YJL187C, strain SWE1 (second series), active compounds read low 1.01 | locus YJL187C, strain SWE1, active compounds read low 1.03 | locus YJR043C, strain POL32, active compounds read low 0.997 | locus YJR066W, strain TOR1, active compounds read low 0.961
